Source: the supplement of paper PMC11732987, “Enantioselective OTUD7B fragment discovery through chemoproteomics screening and high-throughput optimisation” (Communications Chemistry, 2025)

Experiments:
Experiment in all cases: log2 ratio of Biotin-Ahx-Ub-VS probe labelling (fragment/DMSO); higher = less target engagement (more negative = stronger competition), active = hit call of the paper (q ≤ 0.05, log2 ratio ≤ -1)
Settings in all cases: compound concentration: 200 uM; treatment time: 3 h
USP34 = USP34 (UniProt Q70CQ2)
Summary of the method: (§1)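 Labelling with Biotin-Ahx-Ub-VS (0.5 µM final, 1 h) followed a 3 h triplicate treatment of HEK293T lysate (495 µg per sample, Tris/CHAPS/IGEPAL buffer with protease inhibitors) with fragment at 200 µM or vehicle. Labelled DUBs were NeutrAvidin-enriched, digested with LysC and trypsin, and run by diaPASEF LC-MS/MS. The values, average log2 fragment/vehicle ratios by unpaired t-test, come from global-median-normalised Spectronaut label-free quantities. Proteins with ≥2 unique peptides were used.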

USP36 = biological target: T1, USP36 (UniProt Q9P275)
T1 sequence (whole entry): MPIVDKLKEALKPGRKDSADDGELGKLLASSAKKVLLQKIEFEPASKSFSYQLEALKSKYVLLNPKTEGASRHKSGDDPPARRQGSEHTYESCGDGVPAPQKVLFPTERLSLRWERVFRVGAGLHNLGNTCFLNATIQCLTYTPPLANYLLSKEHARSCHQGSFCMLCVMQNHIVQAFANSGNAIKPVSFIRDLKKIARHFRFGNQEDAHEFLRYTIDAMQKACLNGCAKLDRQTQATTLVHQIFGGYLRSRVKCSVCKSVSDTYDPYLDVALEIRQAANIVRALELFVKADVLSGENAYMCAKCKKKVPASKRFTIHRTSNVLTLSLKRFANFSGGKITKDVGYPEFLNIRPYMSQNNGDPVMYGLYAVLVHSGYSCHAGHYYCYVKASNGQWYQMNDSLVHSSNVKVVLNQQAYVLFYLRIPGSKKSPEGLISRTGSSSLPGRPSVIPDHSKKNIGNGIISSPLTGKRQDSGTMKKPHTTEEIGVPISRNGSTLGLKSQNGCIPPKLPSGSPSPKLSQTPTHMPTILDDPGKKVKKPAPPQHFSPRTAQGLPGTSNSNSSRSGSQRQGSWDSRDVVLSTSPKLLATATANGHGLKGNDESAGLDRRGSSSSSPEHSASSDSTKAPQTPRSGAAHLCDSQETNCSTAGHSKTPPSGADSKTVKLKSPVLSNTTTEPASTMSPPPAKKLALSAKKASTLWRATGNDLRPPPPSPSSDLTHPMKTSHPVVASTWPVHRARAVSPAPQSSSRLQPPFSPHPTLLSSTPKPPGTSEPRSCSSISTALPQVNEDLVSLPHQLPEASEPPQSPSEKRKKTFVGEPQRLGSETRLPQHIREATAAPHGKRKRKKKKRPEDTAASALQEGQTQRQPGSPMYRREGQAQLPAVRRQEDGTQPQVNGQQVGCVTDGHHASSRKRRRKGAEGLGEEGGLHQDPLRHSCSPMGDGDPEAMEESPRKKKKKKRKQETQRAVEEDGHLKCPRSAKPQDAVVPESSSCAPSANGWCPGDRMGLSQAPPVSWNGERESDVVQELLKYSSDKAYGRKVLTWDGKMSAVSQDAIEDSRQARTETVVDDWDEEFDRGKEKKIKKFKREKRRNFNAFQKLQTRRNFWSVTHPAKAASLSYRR
Summary of the method: as §1

USP38 = biological target: T2, USP38 (UniProt Q8NB14)
T2 sequence (whole entry): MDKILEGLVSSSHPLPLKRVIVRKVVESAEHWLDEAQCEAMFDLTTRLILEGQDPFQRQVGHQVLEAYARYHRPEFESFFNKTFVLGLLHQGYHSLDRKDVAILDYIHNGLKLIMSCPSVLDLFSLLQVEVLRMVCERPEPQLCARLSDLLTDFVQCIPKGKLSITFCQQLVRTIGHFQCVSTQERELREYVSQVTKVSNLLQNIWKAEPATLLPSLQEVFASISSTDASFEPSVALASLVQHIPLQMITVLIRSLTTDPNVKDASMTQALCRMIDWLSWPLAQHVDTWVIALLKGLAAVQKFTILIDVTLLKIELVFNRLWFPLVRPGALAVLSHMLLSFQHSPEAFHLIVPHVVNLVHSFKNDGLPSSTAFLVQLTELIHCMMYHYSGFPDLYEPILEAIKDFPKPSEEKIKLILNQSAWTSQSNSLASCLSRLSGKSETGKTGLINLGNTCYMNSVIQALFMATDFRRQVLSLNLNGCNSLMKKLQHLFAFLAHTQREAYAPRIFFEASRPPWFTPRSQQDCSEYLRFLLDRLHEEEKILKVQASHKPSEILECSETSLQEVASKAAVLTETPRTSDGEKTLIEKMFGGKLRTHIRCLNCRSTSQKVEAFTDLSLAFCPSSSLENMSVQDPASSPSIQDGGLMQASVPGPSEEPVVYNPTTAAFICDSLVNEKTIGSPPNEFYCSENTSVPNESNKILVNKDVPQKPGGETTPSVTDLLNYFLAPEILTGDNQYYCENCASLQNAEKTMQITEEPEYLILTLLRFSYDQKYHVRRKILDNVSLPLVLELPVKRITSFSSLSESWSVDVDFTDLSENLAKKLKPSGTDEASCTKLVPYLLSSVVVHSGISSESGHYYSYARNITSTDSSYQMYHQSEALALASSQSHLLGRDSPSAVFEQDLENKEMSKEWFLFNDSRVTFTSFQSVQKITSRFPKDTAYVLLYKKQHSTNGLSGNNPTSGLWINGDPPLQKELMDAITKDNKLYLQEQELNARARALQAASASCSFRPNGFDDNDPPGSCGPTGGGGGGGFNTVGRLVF
Summary of the method: as §1

USP39 = biological target: T3, USP39 (UniProt Q53GS9)
T3 sequence (whole entry): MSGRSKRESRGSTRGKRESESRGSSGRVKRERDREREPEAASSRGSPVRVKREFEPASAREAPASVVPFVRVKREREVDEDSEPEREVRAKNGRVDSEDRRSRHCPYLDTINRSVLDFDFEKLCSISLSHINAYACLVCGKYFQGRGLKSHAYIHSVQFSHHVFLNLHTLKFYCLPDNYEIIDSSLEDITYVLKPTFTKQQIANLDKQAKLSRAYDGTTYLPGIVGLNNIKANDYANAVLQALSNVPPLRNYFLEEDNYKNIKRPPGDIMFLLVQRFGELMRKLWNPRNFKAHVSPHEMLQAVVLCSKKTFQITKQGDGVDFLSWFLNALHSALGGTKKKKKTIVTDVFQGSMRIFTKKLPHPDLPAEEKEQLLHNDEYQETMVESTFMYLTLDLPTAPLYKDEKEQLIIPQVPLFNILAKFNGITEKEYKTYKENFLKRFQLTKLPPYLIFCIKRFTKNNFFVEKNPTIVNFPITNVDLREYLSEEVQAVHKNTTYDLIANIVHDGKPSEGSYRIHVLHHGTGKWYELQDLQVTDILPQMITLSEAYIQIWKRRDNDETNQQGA
Summary of the method: as §1

USP4 = biological target: T4, USP4 (UniProt Q13107)
T4 sequence (whole entry): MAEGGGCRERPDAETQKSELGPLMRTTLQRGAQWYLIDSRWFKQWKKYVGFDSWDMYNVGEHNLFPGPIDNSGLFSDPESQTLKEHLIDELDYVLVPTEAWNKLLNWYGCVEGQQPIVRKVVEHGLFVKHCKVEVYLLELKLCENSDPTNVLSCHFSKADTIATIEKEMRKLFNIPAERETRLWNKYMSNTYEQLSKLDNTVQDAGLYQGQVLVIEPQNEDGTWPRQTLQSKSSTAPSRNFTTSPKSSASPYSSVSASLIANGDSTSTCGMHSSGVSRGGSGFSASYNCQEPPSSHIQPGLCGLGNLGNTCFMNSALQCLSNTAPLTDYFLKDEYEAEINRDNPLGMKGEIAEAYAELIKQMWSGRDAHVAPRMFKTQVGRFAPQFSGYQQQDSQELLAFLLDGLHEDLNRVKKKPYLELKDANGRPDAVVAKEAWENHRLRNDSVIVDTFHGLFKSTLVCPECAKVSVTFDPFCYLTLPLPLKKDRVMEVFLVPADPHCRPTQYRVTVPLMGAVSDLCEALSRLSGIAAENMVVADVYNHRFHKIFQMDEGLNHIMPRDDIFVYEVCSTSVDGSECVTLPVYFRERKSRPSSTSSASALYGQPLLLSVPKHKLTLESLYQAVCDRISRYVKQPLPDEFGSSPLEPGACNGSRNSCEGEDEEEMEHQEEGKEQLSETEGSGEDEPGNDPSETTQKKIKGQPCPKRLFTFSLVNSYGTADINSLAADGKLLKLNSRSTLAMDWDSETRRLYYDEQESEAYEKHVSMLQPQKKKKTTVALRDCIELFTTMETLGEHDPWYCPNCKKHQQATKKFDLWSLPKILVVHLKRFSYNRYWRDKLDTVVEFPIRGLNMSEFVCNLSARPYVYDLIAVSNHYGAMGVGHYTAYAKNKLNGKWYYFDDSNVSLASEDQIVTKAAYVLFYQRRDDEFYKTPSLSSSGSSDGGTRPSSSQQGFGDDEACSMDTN
Summary of the method: as §1

Measured: log2 ratio of Biotin-Ahx-Ub-VS probe labelling

Chain of USP34 (Q70CQ2 whole entry, the tested form may be a part): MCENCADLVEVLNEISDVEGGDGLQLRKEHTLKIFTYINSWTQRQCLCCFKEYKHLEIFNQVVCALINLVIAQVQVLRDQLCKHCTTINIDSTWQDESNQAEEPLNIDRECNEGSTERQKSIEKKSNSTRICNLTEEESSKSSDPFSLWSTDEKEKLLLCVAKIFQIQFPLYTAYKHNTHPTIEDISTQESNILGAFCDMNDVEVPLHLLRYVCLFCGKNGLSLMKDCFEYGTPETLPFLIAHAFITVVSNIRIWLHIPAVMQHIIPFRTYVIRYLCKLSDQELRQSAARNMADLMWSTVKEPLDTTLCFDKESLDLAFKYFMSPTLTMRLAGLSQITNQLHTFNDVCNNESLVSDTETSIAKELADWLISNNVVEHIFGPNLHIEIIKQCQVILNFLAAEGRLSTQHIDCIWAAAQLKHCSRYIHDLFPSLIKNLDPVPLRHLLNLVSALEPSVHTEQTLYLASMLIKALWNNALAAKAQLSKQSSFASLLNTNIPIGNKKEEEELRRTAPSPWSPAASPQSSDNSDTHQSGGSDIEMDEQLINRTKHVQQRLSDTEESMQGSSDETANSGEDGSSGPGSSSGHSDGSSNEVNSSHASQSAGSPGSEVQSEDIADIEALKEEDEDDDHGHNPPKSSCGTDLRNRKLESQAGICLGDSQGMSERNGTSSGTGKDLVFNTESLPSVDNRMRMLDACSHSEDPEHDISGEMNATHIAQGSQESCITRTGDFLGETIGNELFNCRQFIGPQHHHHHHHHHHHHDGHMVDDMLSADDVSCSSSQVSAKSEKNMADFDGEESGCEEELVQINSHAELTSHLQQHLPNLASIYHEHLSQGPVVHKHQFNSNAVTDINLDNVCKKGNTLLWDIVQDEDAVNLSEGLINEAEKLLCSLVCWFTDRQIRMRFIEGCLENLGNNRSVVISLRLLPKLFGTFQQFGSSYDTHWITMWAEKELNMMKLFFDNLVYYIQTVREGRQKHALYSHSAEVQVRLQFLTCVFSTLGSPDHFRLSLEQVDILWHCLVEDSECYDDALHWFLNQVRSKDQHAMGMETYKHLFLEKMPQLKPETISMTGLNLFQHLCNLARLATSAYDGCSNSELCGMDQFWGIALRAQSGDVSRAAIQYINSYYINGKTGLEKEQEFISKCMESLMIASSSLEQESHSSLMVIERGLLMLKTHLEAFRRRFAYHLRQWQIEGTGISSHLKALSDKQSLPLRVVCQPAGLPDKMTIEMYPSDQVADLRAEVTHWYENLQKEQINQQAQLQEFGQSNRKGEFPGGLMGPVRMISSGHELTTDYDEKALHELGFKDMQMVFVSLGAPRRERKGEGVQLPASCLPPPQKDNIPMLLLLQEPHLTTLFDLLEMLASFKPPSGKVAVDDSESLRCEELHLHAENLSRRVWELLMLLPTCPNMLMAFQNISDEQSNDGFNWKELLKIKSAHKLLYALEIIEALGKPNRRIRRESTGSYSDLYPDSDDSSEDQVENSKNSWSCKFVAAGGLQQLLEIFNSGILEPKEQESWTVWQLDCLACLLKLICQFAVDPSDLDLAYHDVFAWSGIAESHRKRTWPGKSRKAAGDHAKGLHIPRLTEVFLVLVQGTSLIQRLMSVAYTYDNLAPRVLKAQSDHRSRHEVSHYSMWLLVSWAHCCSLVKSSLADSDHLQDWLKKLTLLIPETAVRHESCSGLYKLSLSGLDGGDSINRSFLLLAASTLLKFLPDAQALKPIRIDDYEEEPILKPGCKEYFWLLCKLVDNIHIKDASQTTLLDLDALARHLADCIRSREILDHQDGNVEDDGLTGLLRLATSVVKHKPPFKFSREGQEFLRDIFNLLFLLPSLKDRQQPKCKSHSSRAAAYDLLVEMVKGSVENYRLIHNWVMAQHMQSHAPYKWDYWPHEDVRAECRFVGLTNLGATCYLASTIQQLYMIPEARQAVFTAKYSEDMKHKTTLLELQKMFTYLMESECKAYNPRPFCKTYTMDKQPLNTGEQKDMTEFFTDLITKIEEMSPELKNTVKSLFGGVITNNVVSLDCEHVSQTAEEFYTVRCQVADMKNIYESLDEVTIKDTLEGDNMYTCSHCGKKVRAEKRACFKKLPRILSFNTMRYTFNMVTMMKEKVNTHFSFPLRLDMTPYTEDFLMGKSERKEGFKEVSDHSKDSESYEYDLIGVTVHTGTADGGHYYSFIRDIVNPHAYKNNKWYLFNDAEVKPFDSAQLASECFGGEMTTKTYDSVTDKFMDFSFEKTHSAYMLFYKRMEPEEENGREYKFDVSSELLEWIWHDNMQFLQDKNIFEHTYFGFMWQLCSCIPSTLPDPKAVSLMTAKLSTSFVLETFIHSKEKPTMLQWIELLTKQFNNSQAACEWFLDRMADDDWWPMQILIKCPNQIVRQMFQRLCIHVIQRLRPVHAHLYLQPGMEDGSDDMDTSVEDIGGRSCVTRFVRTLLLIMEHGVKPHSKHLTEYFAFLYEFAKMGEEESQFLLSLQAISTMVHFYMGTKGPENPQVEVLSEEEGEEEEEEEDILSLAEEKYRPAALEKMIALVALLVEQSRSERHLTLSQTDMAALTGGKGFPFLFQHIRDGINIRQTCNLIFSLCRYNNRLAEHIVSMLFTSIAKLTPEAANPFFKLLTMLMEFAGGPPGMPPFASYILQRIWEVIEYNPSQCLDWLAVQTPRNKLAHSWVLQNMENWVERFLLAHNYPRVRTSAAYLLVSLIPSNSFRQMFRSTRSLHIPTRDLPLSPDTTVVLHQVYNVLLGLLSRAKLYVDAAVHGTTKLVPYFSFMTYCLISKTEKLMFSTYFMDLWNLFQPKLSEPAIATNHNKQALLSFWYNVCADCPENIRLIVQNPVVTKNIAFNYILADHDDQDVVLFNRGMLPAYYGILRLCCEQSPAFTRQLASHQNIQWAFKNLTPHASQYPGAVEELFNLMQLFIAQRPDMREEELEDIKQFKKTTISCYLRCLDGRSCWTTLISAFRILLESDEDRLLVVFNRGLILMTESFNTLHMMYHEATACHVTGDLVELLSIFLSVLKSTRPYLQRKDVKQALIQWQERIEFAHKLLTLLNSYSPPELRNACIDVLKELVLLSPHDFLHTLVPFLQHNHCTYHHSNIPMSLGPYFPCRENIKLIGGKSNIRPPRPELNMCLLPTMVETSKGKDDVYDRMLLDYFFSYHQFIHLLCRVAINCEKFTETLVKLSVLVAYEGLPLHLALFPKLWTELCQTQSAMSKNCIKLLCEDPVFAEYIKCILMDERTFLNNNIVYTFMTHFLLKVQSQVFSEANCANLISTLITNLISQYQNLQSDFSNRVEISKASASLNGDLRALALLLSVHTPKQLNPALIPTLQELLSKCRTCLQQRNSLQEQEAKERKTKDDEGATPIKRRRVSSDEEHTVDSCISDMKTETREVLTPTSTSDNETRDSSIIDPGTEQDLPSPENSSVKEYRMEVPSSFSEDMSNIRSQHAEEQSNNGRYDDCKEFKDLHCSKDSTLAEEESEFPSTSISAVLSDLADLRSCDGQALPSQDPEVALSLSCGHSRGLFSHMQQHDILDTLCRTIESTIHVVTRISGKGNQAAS

CC1(NC(=O)CCl)CCS(=O)(=O)C1 (stereo not given)
inactive: USP34 -0.257 | USP36 -0.302 | USP38 -0.653 | USP39 -0.0411 | USP4 -0.424
